Screening data (PubChem)
tim23-1 inh – growth inhibitors of tim23-1 mutant yeast, primary screen, luminescence, uHTS; actives 1.3% (n = 330,000); S. cerevisiae tim23-1 growth, BacTiter-Glo luminescence, 24 h; inhibition, % at 20 µM;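 active = growth inhibition of the mutant yeast at or above 50%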;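 also: temperature-sensitive mutant grown at 25 °C; plate controls were DMSO-treated mutant yeast for no effect and medium wells lacking yeast for full effect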
PfHsp90 yeast 2 – growth inhibition of PfHsp90-expressing yeast, primary screen, antimalarial PfHsp90 inhibitor project, S. cerevisiae, BacTiter-Glo luminescence, single point, set 2. inhibition, % at 9.4 µM. BacTiter-Glo ATP, 48 h; yeast lacking PDR1 and PDR3 efflux regulators. actives 0.32% (n = 310,000);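 active = every replicate shows inhibition above about 80%, whatever the replicate mean, limit read from the data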;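 also: 0% = DMSO neutral controls and 100% = 20 µM radicicol positive controls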
NALP1 yeast inh – NALP1 inflammasome inhibitors in reconstituted yeast, colorimetric, S. cerevisiae, triplicate retest. S. cerevisiae NALP1/ASC/caspase-1 growth, X-gal OD620, 72 h. inhibition, % at 10 µM. actives 0.61% (n = 280,000); in the data active = inhibition mostly above about 24%, no sharp cut-off; inactive = mostly below about 32%
NLRP3 yeast inh – NALP3 inflammasome inhibitors in reconstituted yeast, primary screen, luminescence, uHTS; Yeast reconstituted NLRP3/ASC/caspase-1, beta-gal luminescence, 24 h; inhibition, % at 10 µM; actives 0.39% (n = 330,000); AID 2825, 2010;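 active = inhibition of 50% or more; inactive = inhibition below 50%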;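 also: plate controls were induced DMSO wells for no effect and uninduced yeast grown without galactose for full effect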
tim10-1 inh – growth inhibitors of tim10-1 mutant yeast, primary screen, luminescence, uHTS; S. cerevisiae tim10-1 ts strain growth, BacTiter-Glo, 24 h; inhibition, % at 20 µM; actives 2.2% (n = 330,000); AID 463190, 2010;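 active = inhibition of at least 40%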;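 also: mutant grown at 25 °C; 0% = DMSO wells with yeast and 100% = wells holding no yeast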
TIM10 inh – growth inhibitors of isogenic TIM10 control yeast, primary screen, counter-screen for tim10-1 yeast inhibitor project, luminescence, uHTS; inhibition, % at 10 µM; S. cerevisiae TIM10 strain growth, BacTiter-Glo luminescence, 24 h; actives 1.4% (n = 330,000);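 active = inhibition of 40% or more at the single tested concentration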;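 also: wild-type TIM10 isogenic control strain grown at permissive 25 °C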
* hit, by the source's call; / = not tested or not shown. Shown are actives, neighbours in structure and some others; about 4.1% of the full set was active somewhere.

SMILES	tim23-1 inh	PfHsp90 yeast 2	NALP1 yeast inh	NLRP3 yeast inh	tim10-1 inh	TIM10 inh
O=C(OCC(=O)N1CCCCCC1)c1ccc(F)cc1F	13	28	/	-7	10	2
CCCCCOc1ccc(Br)cc1/C(C)=N/NC1=NCCN1	18	4	83*	34	27	26
O=C(NC1CCSc2ccccc21)c1ccc(C(F)(F)F)cc1 (stereo not drawn)	-6	5	6	16	-8	-6
CCOC(=O)CSc1nnc(-c2ccc(S(=O)(=O)N3CCC(C)CC3)cc2)o1	20	8	13	3	30	-3
C[C@H](CO)N1C[C@H](C)[C@@H](CN(C)S(=O)(=O)c2ccccc2)Oc2ccc(NC(=O)NC3CCCCC3)cc2C1=O	3	-2	/	5	2	-3
Cc1ccc(S(=O)(=O)NC2CCCC2)cc1C	19	6	39*	-9	33	-1
CC1CCCC(NC(=O)NC(=O)COC(=O)C2=NN(c3ccccc3)C(=O)CC2)C1C (stereo not drawn)	18	-3	/	14	6	1
Cc1ccc2c(c1)CCCN2C(=O)c1cccs1	-2	25	/	36	26	-2
CN(C)/C=C(\C#N)c1nc2ccccc2[nH]1	13	-8	0	13	-17	8
Cc1ccc(NC(=S)N(CCN(C)C)Cc2cc3cc(C)ccc3[nH]c2=O)cc1	-3	4	18*	8	13	-6
CC1(C)CC2CC(C)(CN2/C=C2/CCCCC2=O)C1 (stereo not drawn)	17	4	/	5	5	5
CCOc1ccc2nc(NCCNC(=O)c3cc(OC)c(OC)c(OC)c3)c(C#N)cc2c1	10	-1	4	4	8	16
CCOc1cc(C(=S)N2CCOCC2)ccc1OC(=O)c1ccc(C)cc1	34	0	12	11	21	4
CC(C)(C)c1ccccc1OCC(=O)NCCC(=O)O	-4	-15	26	4	8	5
CCN(C(=O)COc1ccc(F)cc1Br)c1c(N)n(Cc2ccccc2)c(=O)[nH]c1=O	0	/	/	9	-1	-2
O=C(Nc1ccccc1)N1CCc2ccccc2C1	12	9	50*	20	4	12
O=C(C1CCN(S(=O)(=O)c2ccc(Cl)cc2)CC1)N1CCN(c2ccccn2)CC1	15	-9	/	17	16	7
COC(=O)C1=C(C)NC(=O)NC1c1ccc(OC(=O)c2ccco2)cc1 (stereo not drawn)	8	-5	18*	0	5	8
CC(CCc1ccc(O)cc1)N(C)CCc1ccccc1 (stereo not drawn)	-55	12	26*	25	-21	-10
Cc1ccc2nc(N(CCCN(C)C)C(=O)CCc3ccccc3)sc2c1	/	19	48*	/	/	/
COCCn1c(-c2ccc(-c3ccc([N+](=O)[O-])cc3Br)o2)nc2c1c(=O)[nH]c(=O)n2CC(C)C	31	-29	22*	10	26	-3
Nc1ccc2nc(SCC(=O)N3CCOCC3)sc2c1	-4	12	40*	14	9	-2
O=[N+]([O-])c1ccccc1CNc1ccc(F)c(Cl)c1	37	-26	45	10	36	22
CCOc1ccccc1C(=O)NCC(=O)N1CCC(C)CC1	8	-2	/	1	10	5
Nc1nc2nccc(-c3ccc(Cl)cc3)n2n1	17	-5	36*	34	-6	25
SMILES	tim23-1 inh	PfHsp90 yeast 2	NALP1 yeast inh	NLRP3 yeast inh	tim10-1 inh	TIM10 inh
CC(Oc1ccc(Cl)cc1)C(=O)NNC(=S)NC(=O)c1ccco1 (stereo not drawn)	16	103*	33	36	-4	-11
CC(=NNc1nc2ccccc2o1)c1cc2ccccc2cn1	/	145*	/	/	/	/
CCN1CCc2c(OCC(=O)N3N=C(c4cccs4)CC3c3ccc(F)cc3)cccc2C1=O (stereo not drawn)	23	8	31	6	21	22
O=C(NC1CCCC1)c1ccc(Cl)s1	6	1	19	10	-16	-11
O=C(NCc1ccccc1F)c1cccs1	0	1	/	16	8	-29
O=C(CCc1nc(-c2ccccc2)c(-c2ccccc2)o1)OCc1ccc(Cl)cc1	7	16	37*	0	20	-17
CC1CCN(C(=O)COC(=O)c2ccc(Br)o2)CC1	13	/	34*	25	1	4
CCN1CCN(c2c(Cl)cccc2NC(=O)c2ccc([N+](=O)[O-])o2)CC1	1	/	31*	36	-22	-8
CC(C)N1CCN(c2ccc(OCC3COC(Cn4cncn4)(c4ccc(Cl)cc4Cl)O3)cc2)CC1 (stereo not drawn)	/	113*	/	/	/	/
CN(C)/N=C/C=C1\CC/C(=C\c2ccc(F)c(F)c2)C1=O	16	27	/	15	13	21
COc1ccc(CNc2ccc(S(N)(=O)=O)cc2)cc1	5	3	22	17	8	1
Cc1cc(Cl)ccc1C(=O)C1CCCN(C(=O)c2cncs2)C1 (stereo not drawn)	-169	96*	4	8	37	-66
O=C(CSc1nc2ccccc2s1)Nn1cnnc1	0	-11	24*	-12	-1	-13
COCCCNCCCOc1ccc(Cl)cc1C(C)(C)C	6	-25	-16	33	10	14
Cc1sc(NC(=O)c2ccco2)c(C(c2cccnc2)N2CCC(C)CC2)c1C (stereo not drawn)	40	92*	6	-9	37	39
O=S(=O)(NC1CC2CCC1C2)c1ccc(Br)cc1 (stereo not drawn)	23	108*	19	43	10	-125
CCCc1nn(C)c(C(=O)Nc2cccc(C)c2)c1Cl	26	-25	46*	28	3	10
Cc1cc(NCc2ccccn2)n2nc(C)c(-c3ccc(Cl)cc3)c2n1	17	2	4	17	18	27
Cc1cc(C)cc(N2C(=O)C=CC2=O)c1	/	108*	/	/	/	/
COC(=O)CN(c1ccccc1C)S(C)(=O)=O	-15	11	31*	9	15	-9
CCN(C(=O)COC(=O)CCS(=O)(=O)c1ccc(C)cc1)C1CCS(=O)(=O)C1 (stereo not drawn)	0	-17	2	17	-13	14
CC(=O)Nc1ccc2nc(-c3ccc(Br)o3)[nH]c2c1	0	9	22	7	-26	5
Cn1c(NC2CCCCC2)cc(=O)n(C)c1=O	2	-8	9	10	4	-11
CC1(C)COC(/C=C/c2ccc([N+](=O)[O-])cc2)=N1	/	12	89*	/	/	/
